# Measured values: PubChem BioAssay (NCI)
# Compounds without any hit were thinned out: in the full panel of roughly 79,000, 15% have a hit. A number with no mark means an inactive call. The source made the active and inactive calls. No stated cut-off is given here; in the data, active means growth inhibition above about 70%; inactive means the rest.
# Test: NCI Yeast Anticancer Drug Screen. Data for the wt1 strain (AID 149);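 further: 0% = growth of vehicle-treated wt1 cultures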
# Conditions: S. cerevisiae wt1 strain (SPY 50644) growth inhibition; at 100.0 µM; hits give high values
# Method in brief: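 wt1 strain grown with compound or vehicle; inhibition taken from the growth difference.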
row,SMILES,growth inhibition
1,Cc1cccc2c(C(O)CBr)cc(-c3ccc(Cl)cc3)nc12 (configuration not stated),91% (active)
2,CN(C)C[C@H]1CC[C@@H](CN(C)C)C1=O,47%
3,CC1=C(SCCO)C(=O)c2ccccc2C1=O,4%
4,COC(=O)CCNc1c2ccccc2nc2cccc([N+](=O)[O-])c12,97% (active)
5,CC(/C=C/c1ccc2c(c1)OCO2)[N+](=O)[O-] (configuration not stated),99% (active)
6,COC(=O)C1=C(C)NC(C)=C(C(=O)OCCCN2CCC(c3ccccc3)(c3ccccc3)CC2)C1c1cccc([N+](=O)[O-])c1 (configuration not stated),94% (active)
7,CCOC(=O)c1cnc2c(C(F)(F)F)cccc2c1N=[N+]=[N-],87% (active)
8,O=[N+]([O-])c1cc2no[n+]([O-])c2cc1N1CCCCC1,97% (active)
9,COC(=O)c1ccc(NCC2=CC(=O)C=CC2=O)cc1O,93% (active)
10,CCCCCCCCNC(=O)C1=C(C)NC(C)=C(C(=O)NCCCCCCCC)C1,3%
11,S=C(Nc1ccc(Cl)c(Cl)c1)SCc1ccc2c(c1)OCO2,96% (active)
12,O=S(=O)(CCCl)c1ccccc1Cl,98% (active)
13,Nc1ccccc1CC(O)C(=O)O (configuration not stated),90% (active)
14,CN(C)c1ccc(Sc2ccc3nc(N)nc(N)c3c2)cc1,-5%
15,CC(C)C1=CCC2C(=C1)CCC1C(C)(C(=O)O)CCCC21C (configuration not stated) (tested in a mixture with another compound),97% (active)
16,Cc1ccc(S(=O)(=O)Oc2cc(Cl)c(Cl)cc2Cl)cc1,-12%
17,CSC(=S)Nc1cc(C)ccn1,79% (active)
